Screening data: PubChem, several laboratories
DSG3 Ab inh: blocks pemphigus antibody binding to human desmoglein-3. DSG3-coupled beads, scFv-anti-DSG3-GFP binding, flow cytometry; hits give low values. P32926. 310,000 tested, 0.48% active. binding (percent of control), % at 10 µM;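 active = binding more than 3 SD below its plate's average and above zero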;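 also: hits lower antibody fragment binding to DSG3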
CaV13 ICDI inh: Primary screen for inhibitors of IQ motif and Ca2+-dependent inactivation inhibitor domain binding in CACNA1D, Förster resonance energy transfer in living cells, …. 340,000 tested, 0.098% active. AID 743397. HEK cells, CFP/YFP FRET ICDI-IQ, plate reader, 10 min; percent FRET-ratio fall versus neutral wells. inhibition, % at 12.3 µM;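 active = mean replicate inhibition of at least 30% and at least 1% of replicates passing that level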;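 also: 0% = median of the neutral control wells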
ATG4B inh: inhibitors of human ATG4B cysteine protease. Q9Y4P1. ATG4B cleavage of LC3-PLA2, NBD-HPC fluorescence, 1 h. inhibition, % at 8.33 µM. 340,000 tested, 0.51% active. AID 504462; in the data active = inhibition above about 40%
N-glyco inh: N-linked glycosylation inhibition; D54 ERlucT glycosylation luciferase reporter, 24 h; percent of 100 nM tunicamycin response; reporter increase, % at 12.5 µM; 360,000 tested, 0.23% active; AID 588692;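 active = mean luciferase reporter signal, scaled so untreated is 0 and the glycosylation-blocking control 100, at or above a set limit in every replicate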;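 also: luciferase carries N-glycosylation sites so blocking glycosylation raises the light; 0% = median of neutral control wells and 100% = median of 100 nM tunicamycin wells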
NSD2 HMT inh: blocks human histone methyltransferase NSD2. NSD2 peptide methylation, AlphaScreen, 120 min. inhibition, % at 12.5 µM. 310,000 tested, 0.54% active; in the data active = inhibition above about 50%
Target sequence (O96028 whole entry, looked up): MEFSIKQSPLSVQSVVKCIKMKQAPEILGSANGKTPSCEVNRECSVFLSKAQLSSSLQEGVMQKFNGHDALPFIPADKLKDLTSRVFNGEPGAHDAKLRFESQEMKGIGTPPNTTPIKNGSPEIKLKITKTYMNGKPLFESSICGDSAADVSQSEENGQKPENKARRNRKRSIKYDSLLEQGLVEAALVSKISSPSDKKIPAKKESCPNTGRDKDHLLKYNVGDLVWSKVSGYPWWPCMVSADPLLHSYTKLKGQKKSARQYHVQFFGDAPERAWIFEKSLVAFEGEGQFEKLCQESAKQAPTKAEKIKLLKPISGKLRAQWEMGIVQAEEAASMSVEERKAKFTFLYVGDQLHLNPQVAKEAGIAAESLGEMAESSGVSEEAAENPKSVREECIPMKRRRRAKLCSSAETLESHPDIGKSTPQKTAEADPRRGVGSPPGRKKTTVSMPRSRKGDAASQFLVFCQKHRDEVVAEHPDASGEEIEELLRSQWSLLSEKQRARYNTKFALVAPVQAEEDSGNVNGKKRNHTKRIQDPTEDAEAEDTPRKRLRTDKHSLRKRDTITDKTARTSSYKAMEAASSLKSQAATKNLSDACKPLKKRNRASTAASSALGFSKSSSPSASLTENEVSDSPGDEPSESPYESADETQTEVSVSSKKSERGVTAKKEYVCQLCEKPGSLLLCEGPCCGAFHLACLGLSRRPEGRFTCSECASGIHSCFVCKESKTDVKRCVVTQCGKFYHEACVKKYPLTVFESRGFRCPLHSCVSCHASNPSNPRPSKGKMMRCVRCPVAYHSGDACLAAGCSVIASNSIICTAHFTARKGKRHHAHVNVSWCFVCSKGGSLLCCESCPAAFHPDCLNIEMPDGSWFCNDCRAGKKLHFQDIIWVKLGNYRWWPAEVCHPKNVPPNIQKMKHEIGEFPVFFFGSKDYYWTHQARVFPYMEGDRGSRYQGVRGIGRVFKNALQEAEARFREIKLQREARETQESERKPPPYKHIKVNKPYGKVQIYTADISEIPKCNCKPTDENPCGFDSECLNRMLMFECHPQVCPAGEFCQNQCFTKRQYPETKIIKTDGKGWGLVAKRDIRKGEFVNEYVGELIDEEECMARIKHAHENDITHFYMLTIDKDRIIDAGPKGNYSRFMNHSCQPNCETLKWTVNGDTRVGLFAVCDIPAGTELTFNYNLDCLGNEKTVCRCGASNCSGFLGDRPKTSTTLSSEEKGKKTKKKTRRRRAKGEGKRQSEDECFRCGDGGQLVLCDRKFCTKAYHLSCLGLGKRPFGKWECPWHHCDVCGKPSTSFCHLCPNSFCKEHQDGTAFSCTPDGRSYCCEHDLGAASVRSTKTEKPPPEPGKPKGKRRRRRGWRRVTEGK
Vif imaging: blocks HIV Vif function; HEK293T cells, Vif self-association by quenched fluorescence, imaging, 24 h; inhibition, % at 7.49 µM; 340,000 tested, 0.35% active; AID 602346; in the data active = inhibition above about 50%, passing the limit was not always enough
* = called active by the depositor; ? = inconclusive; nt = no result given; + = active, no number; ! = a repeat was not active. Hits are enriched below; roughly 1.9% of the tested compounds scored in any of these assays.

SMILES	DSG3 Ab inh	CaV13 ICDI inh	ATG4B inh	N-glyco inh	NSD2 HMT inh	Vif imaging
Cc1ccc(-n2nc(C(=O)N3CCOCC3)cc2-c2ccc(Cl)cc2)cc1	102.3	-0.6	-2.5	-1.8	1.5	4.2
COc1cc(OC)c(C(=O)Nc2cccnc2)cc1OC	113.1	-2.0	-1.3	2.1	-0.9	-0.6
COc1cccc(-c2nc(NCc3ccccc3)c3ccccc3n2)c1O	98.5	-3.5	-9.6	6.1	-1.6	-8.9
COc1ccc(CC(=O)Nc2ccc(-c3noc(-c4cc(OC)c(OC)c(OC)c4)n3)cc2)cc1	102.8	-2.0	-1.9	0.8	-1.7	+
Cc1ccc(-n2nc(-c3ccco3)cc2C(=O)O)c(C)c1	59.6*	-6.3	26.4	0.6	28.6	-9.4
CC(OC(=O)c1cc2sccc2n1C)C(=O)NCc1ccc2c(c1)OCO2 (stereo not drawn)	68.6*	nt	4.9	2.0	-0.2	2.7
CCN1C[C@@H]2[C@@H]3C(=O)N(C)C(=O)[C@@H]3[C@](C)(C1=O)N2C(=O)c1ccc(C(C)(C)C)cc1	98.0	-11.1	-13.4	1.7	nt	-6.0
Cc1ccc(NC(=O)Nc2ccc3c(c2)OCO3)nc1	6.9*	-7.5	-1.8	-2.7	0.3	4.5
CC[C@@H]1CC=C[C@H]2[C@H]1C(=O)N(Cc1ccccc1)[C@H]2c1ccoc1	98.4	nt	3.9	38.2*	nt	2.8
CCOC(=O)c1csc(NC(=O)c2ccccc2)n1	95.2	-6.7	12.8	-0.8	nt	0.2
O=C(Cn1cnc2ccccc2c1=O)c1ccc(OC(F)F)cc1	38.6*	-4.0	-4.7	1.2	-0.8	15.2
O=C(Nc1ccccc1)NC1CCCc2ccccc21 (stereo not drawn)	105.7	-7.3	30.9	-0.9	-1.6	2.4
COc1ccccc1/C=C/C(=O)/C=C/c1ccccc1O	102.1	-22.1	26.1	38.7*	0.8	-3.5
COc1ccc(C(=O)Nc2ccc3oc(-c4cccc(F)c4)nc3c2)cc1OC	51.9*	-4.6	1.5	0.4	nt	18.3
CCOC(=O)/C(=N/Nc1ccc(C)cc1)S(=O)(=O)c1ccc(Cl)cc1	102.9	nt	12.9	-6.4	-2.0	-3.5
O=c1cc(-c2ccccc2)nc(Sc2ccc([N+](=O)[O-])cc2[N+](=O)[O-])[nH]1	80.9*	-4.6	-0.6	2.8	2.9	-2.1
CCN1C(=O)c2ccccc2S(=O)c2ccc(C(=O)N3CCN(C(=O)c4ccco4)CC3)cc21 (stereo not drawn)	102.6	-3.4	-0.1	-0.3	nt	1.8
Cc1ccsc1C(=O)OCC(=O)NCc1ccc2c(c1)OCO2	51.9*	-5.4	3.5	-0.9	-2.0	-3.2
O=C(CSc1cccc2cccnc12)N/N=C/c1cccc(O)c1	90.7	-6.1	-13.8	-1.6	0.9	-4.9
CCc1nc2c(OCC3CCCCC3)cccn2c1N(C=O)Cc1ccc(OC)cc1	nt	-4.9	nt	-1.9	1.0	-1.8
O=C(N/N=C1\CC2CC=CC12)c1ccc(Br)cc1 (stereo not drawn)	102.2	-0.4	-14.8	1.6	-1.4	-1.1
Cc1cc(-c2nnc3n2N=C(c2ccccc2)CS3)n[nH]1	101.6	-11.7	-4.7	2.7	0.9	-0.5
N#C/C(=C/c1ccc(O)c(O)c1)C(=O)NCc1ccc(Cl)cc1	91.4	-2.8	-16.5	-2.5	78.2*	32.8
Cc1cc2cc(C#N)c(SCC(=O)Nc3nonc3C)nc2cc1C	91.7	-10.3	3.4	3.9	-4.2	78.9*
Cc1[nH]c(C)c(C(=O)/C=C/c2ccc([N+](=O)[O-])cc2)c1C	99.3	-19.4	-0.1	42.1*	16.8	21.7
SMILES	DSG3 Ab inh	CaV13 ICDI inh	ATG4B inh	N-glyco inh	NSD2 HMT inh	Vif imaging
Cc1cccc(OCC(=O)Nc2ccccc2N2CCCC2)c1C	141.6	nt	10.7	0.8	3.1	-19.8
CCc1ccc(N2C(=O)CN(Cc3ccccc3)C2=S)cc1	103.9	-16.3	11.7	-2.2	1.1	-6.8
CCOC(=O)c1cnc2c(ccc3ccccc32)c1NCCCN(C)C	118.3	-4.3	-7.2	98.4*	-3.6	-3.0
COc1cc(OC)cc(C(=O)N[C@H](C(=O)Nc2ccc3c(c2)OCO3)C(C)C)c1	99.5	-1.9	5.7	-1.9	0.3	90.8*
CCOC(=O)C1CCCN(C(=O)c2cc(S(=O)(=O)N(C)C)ccc2N2CCCC2)C1 (stereo not drawn)	98.6	-15.4	-6.3	1.5	2.2	55.6*
O=[N+]([O-])c1ccccc1S(=O)(=O)N1CCN(Cc2ccc3c(c2)OCO3)CC1	36.8*	4.7	-13.3	-1.4	5.2	2.0
O=C1OCC/C1=C\NCCCN/C=C1\CCOC1=O	104.4	-5.6	nt	1.8	-1.6	3.3
CCOCCCNC(=O)c1cc(Sc2nnc(C)s2)nc2ccccc12	102.1	4.8	0.1	-1.0	-1.9	-1.1
Cc1cc(C)nc(NC(=O)Nc2ccc3c(c2)OCO3)c1	80.5	-4.4	4.2	-5.6	0.7	-1.8
Cc1ccc(S(=O)(=O)C(NC(=O)c2ccccc2)=C(Cl)Cl)cc1	?	-3.1	-8.4	74.9*	nt	?
Cc1cccc(NC(=O)CC2C(=O)NC3CCCCC3N2C(=O)c2ccccc2Cl)c1 (stereo not drawn)	89.1*	-21.0	-5.8	1.1	-1.0	-0.9
CCN(C(=O)COC(=O)CCC(=O)c1cccs1)c1c(N)n(Cc2ccccc2)c(=O)[nH]c1=O	110.4	-5.3	-5.8	-2.0	-2.3	6.7
OCc1cc(C(O)CNCCCCCCOCCCCc2ccccc2)ccc1O (stereo not drawn)	113.3	-5.2	5.7	3.3	nt	-1.0
CC(C)c1nnc(NC(=O)C2CCCN(C(=O)Nc3ccc(F)cc3)C2)s1 (stereo not drawn)	95.8	-3.2	-6.2	0.3	5.5	-8.1
Nc1c(C(=O)NCC2CCCO2)sc2nc3c(c(-c4ccco4)c12)CC/C3=C\c1ccco1 (stereo not drawn)	75.6	-19.1	49.4*	-3.0	12.1	0.5
O=S(=O)(c1ccccc1)N(c1ccccc1)S(=O)(=O)c1ccccc1	102.3	-4.3	4.3	-0.8	-0.9	-5.6
O=C(/C=C/c1ccc([N+](=O)[O-])s1)N1CCCCC1	92.9	-8.4	2.0	39.4*	nt	6.6
CCOC(=O)Cc1csc(-n2sc3ccccc3c2=O)n1	43.9*	-8.2	-4.2	-2.1	-2.3	-2.0
O=C(CSc1nnc(-c2ccncc2)s1)Nc1ccc(Cl)c(C(=O)O)c1	101.2	-2.8	-5.5	0.8	-1.9	54.1*
NC(=O)c1ccc(NC(=O)c2ccc3c(c2)CCN3S(=O)(=O)c2ccccc2)cc1	10.1*	-4.9	-15.7	0.2	-1.9	-6.8
O=C(Nc1ccccc1)C1=C[C@H](C2CCCCC2)C[C@H](OCCCCO)O1	104.1	-3.9	4.2	-3.0	nt	24.6
Cc1cc2oc3ccc(NCCCn4ccnc4)cc3c(=O)c2cc1C	443.6	-22.7	4.7	-5.6	nt	153.6*
CN(CC(=O)Nc1ccc(F)cc1)C(=O)CSc1nncs1	nt	-6.0	4.0	1.6	-4.5	16.3
CCOC(=O)C1(Cc2cccc(OC)c2)CCN(CC(O)CO)CC1 (stereo not drawn)	95.7	-2.5	-11.7	-1.0	0.0	2.3
COc1cccc(CC(=O)OCc2csc(CC(=O)Nc3ccccc3C)n2)c1	?	-5.8	-9.1	2.0	1.6	-1.7
